For 16 compounds, Potency results are on record in PubChem BioAssay (Tox21).

A short description of test [1]: cAMP Responsive Elements (CRE) small molecule antagonists, cell-based qHTS assay: qHTS cell viability counter screen (AID 2060913). Note: nearly all actives have a fitted effect of over 40% in size. Note: potency is the fitted concentration of half-maximal effect. A digest of the protocol: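 CRE-bla HEK293T cells (2,000/well, 18 h) given compound plus NKH477 0.25 uM final for 3 h at 37C; viability counter-screen by CellTiter-Glo luminescence in same wells after 30 min.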
In general terms: In qHTS, concentration-response curves come from the screen itself.

Test [2] is described as follows: cAMP Responsive Elements (CRE) small molecule agonists, cell-based qHTS assay: qHTS cell viability counter screen (AID 2060914). Note: nearly all actives have a fitted effect of over 50% in size. A digest of the protocol: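 Luminescence read-out (CellTiter-Glo, 30 min RT) of ATP-based viability in CRE-bla HEK 293T cells, run in the same wells as the β-lactamase reporter assay after 3 h compound treatment at 37 °C.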

Records with an inconclusive call do not appear. Where a call stands in place of a potency, no number is given. Activity calls are given as the source filed them. Calls come from the whole dose curve; as a rule, active = well fitted cell-killing curve with a large enough effect in the repeat runs; inconclusive = weak or mixed curves, or effect the other way; inactive = flat fitted curve, though single readings scatter.

`CC(=O)O[C@H]1C[C@@H]2CC[C@@]1(C)C2(C)C`: the Potency result in test [1] and in test [2] was “inactive” in each case.

`N=C(N)S(=O)O`: the Potency entry in test [1] and in test [2] was “inactive” in each case.

In the case of `CCCCCCOc1cc(C)c(O)c(C)c1C`, the Potency in test [1] is 55.1 µM (active). Further, the Potency result in test [2] is “inactive”.

As for `O=[N+]([O-])c1cc(C(F)(F)F)ccc1Cl`, the Potency entry in test [1] and in test [2] was “inactive” throughout.

For the compound `CCCCC(CC)C(=O)O` (configuration not stated), the Potency result in test [1] and in test [2] was “inactive” throughout.

On to `C=C(C)C(=O)OCCOCCOC(=O)C(=C)C`, for which the Potency result in test [1] and in test [2] was “inactive” throughout.

As to `CCOC(=O)C(=O)CCc1ccccc1`, the Potency entry in test [1] and in test [2] was “inactive” each time.

On to `CC(C)OCC1CO1` (configuration not stated), for which the Potency result in test [1] and in test [2] was “inactive” throughout.

With `CC(=O)Nc1c(I)cc(I)c(C(=O)O)c1I`, the Potency result in test [1] and in test [2] was “inactive” each time.

Take `CC(=O)/C=C/C1C(C)=CCCC1(C)C` (configuration not stated): the Potency result in test [1] and in test [2] was “inactive” each time.

Turning to `O=C(Cl)c1ccccc1[N+](=O)[O-]`, the Potency result in test [1] and in test [2] was “inactive” throughout.

In the case of `Cc1cc(Cc2ccc(N)c(C)c2)ccc1N`, the Potency entry in test [1] and in test [2] was “inactive” each time.

In the case of `O=C(O)c1ccc(O)cc1O`, the Potency entry in test [1] and in test [2] was “inactive” throughout.

Turning to `CCCCCCCC#N`, the Potency result in test [1] and in test [2] was “inactive” in each case.

On to `C=C(c1ccc(C(=O)O)cc1)c1cc2c(cc1C)C(C)(C)CCC2(C)C`, for which the Potency entry in test [1] and in test [2] was “inactive” each time.

With `O=c1ccc2ccccc2o1`, the Potency result in test [1] and in test [2] was “inactive” in each case.
